Active and inactive are the calls of the source.
Experiments:
[1] = optical density shifts of acrAB sulA E. coli – strain DRC41, OD650, 48 h, E. coli filamentation inducer project, primary screen (AID 1152); details: higher = more signal, called active from +8 up or from −8 down;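 further: E. coli MC1000 strain DRC41 lacking acrAB efflux pump and sulA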
[2] = probe aLefty1 binding on compound microarray – biochemical, small-molecule microarray, 635/667 nm fluorescence, primary screen (AID 1153); details: higher = more signal;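 further: score merges spot fluorescence with signal-to-noise ratio from the scanned slide images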
[3] = plasmodial surface anion channel blockers, osmotic lysis – cell-based, P. falciparum Indochina, OD700, 1 h, primary screen (AID 1154); details: P. falciparum Indochina infected RBC osmotic lysis, higher = more signal, called active from +8 up or from −8 down
[4] = plasmodial surface anion channel blockers, osmotic lysis – cell-based, P. falciparum Indochina, OD700, 2 h, primary screen (AID 1155);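 further: lysis reports solute entry through the parasite surface anion channel PSAC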; details: P. falciparum Indochina infected erythrocytes, higher = more signal, called active from +8 up or from −8 down
[5] = changes in parasitized red cell lysis, either direction – P. falciparum Indochina, OD700, 3 h, PSAC antagonist project, primary screen (AID 1156); details: P. falciparum-infected erythrocytes, osmotic lysis, higher = more signal, called active from +8 up or from −8 down
[6] = plasmodial surface anion channel blockers, osmotic lysis – cell-based, P. falciparum Indochina, OD700, 18 h, primary screen (AID 1157); details: P. falciparum Indochina infected erythrocytes, osmotic lysis OD700, 18 h; higher = more signal, called active from +8 up or from −8 down
[7] = S6 kinase pathway phospho-S6 level changes – cell-based, A549, cytoblot, luminescence, serum-stimulated, primary screen (AID 1158); details: 5 h, higher = more signal;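 further: serum-stimulated A549 lung adenocarcinoma cells; signal is phosphorylated S6 detected by cytoblot immunostaining with HRP secondary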
[8] = target: NADPH oxidase 2 (Homo sapiens) (UniProt P04839); experiment: compounds shifting NOX2 Amplex Red fluorescence – cell-based, HEK293-NOX2, PMA-stimulated, NOX inhibitor project, primary screen (AID 1159); details: 45 min, higher = more signal, called active from +8 up or from −8 down; further: test concentration not given here
[9] = target: NADPH oxidase 4 (Homo sapiens) (UniProt Q9NPH5); experiment: compounds shifting NOX4 Amplex Red fluorescence – cell-based, HEK293-NOX4, tetracycline-induced, NOX inhibitor project, primary screen (AID 1160); details: HEK293-NOX4, Amplex Red H2O2 fluorescence, 45 min; higher = more signal, called active from +8 up or from −8 down
[10] = target: NADPH oxidase 5 (Homo sapiens) (UniProt Q96PH1); experiment: compounds shifting NOX5 Amplex Red fluorescence – cell-based, HEK293-NOX5, NOX inhibitor project, primary screen (AID 1161); details: HEK293-NOX5, ionomycin, 45 min, higher = more signal
[11] = compound effects on lung adenocarcinoma cell viability – A549, calcein-AM fluorescence, 48 h, basal, profiling panel (AID 1162); details: higher = more signal; further: test concentration not given here
[12] = compound effects on differentiated 3T3-L1 adipocyte viability – cell-based, 3T3-L1 adipocytes, calcein-AM fluorescence, 48 h, basal, profiling panel (AID 1163); details: 3T3-L1 adipocytes viability, higher = more signal; further: test concentration not given here
[13] = compound effects on hepatocellular carcinoma cell viability – HepG2, calcein-AM fluorescence, 48 h, basal, profiling panel (AID 1164); details: higher = more signal; further: test concentration not given here
[14] = compound effects on multiple myeloma cell viability – MM1S, calcein-AM fluorescence, 48 h, basal, profiling panel (AID 1165); details: higher = more signal;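 further: viability of MM1S multiple myeloma cells under basal unstimulated conditions; test concentration not given here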
[15] = calcein-AM signal in unstimulated myeloma cells – cell-based, calcein-AM fluorescence, 48 h, PK04 Diversity Set, profiling panel (AID 1166); details: RPMI8226 myeloma viability, higher = more signal;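 further: cells grown under basal conditions without added stimulus; test concentration not given here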
[16] = JC-1 mitochondrial signal, unstimulated HepG2 cells – cell-based, JC-1 fluorescence, 24 h, 100 nL compound, profiling panel (AID 1167); details: HepG2 mitochondrial potential, higher = more signal; further: test concentration not given here
[17] = JC-1 mitochondrial signal, unstimulated adipocytes – cell-based, JC-1 fluorescence, 3T3-L1 adipocytes, 24 h, 100 nL compound, profiling panel (AID 1168); details: JC-1 mitochondrial fluorescence, higher = more signal, called active from +8 up or from −8 down; further: test concentration not given here
[18] = JC-1 mitochondrial signal, unstimulated myeloma cells – cell-based, JC-1 fluorescence, RPMI8226, 24 h, 100 nL compound, profiling panel (AID 1169); details: JC-1 mitochondrial potential fluorescence, higher = more signal; further: test concentration not given here
[19] = JC-1 mitochondrial signal, unstimulated MM1S myeloma – cell-based, JC-1 fluorescence, 24 h, 100 nL compound, profiling panel (AID 1170); details: MM1S mitochondrial potential, higher = more signal; further: test concentration not given here
[20] = resazurin metabolic signal in A549 cells – cell-based, resazurin fluorescence, 24 h, PK04 Diversity Set, profiling panel (AID 1171); details: A549 viability, higher = more signal, called active from +8 up or from −8 down; further: test concentration not given here

NADPH oxidase 4 (Homo sapiens), sequence (Q9NPH5 whole entry, looked up): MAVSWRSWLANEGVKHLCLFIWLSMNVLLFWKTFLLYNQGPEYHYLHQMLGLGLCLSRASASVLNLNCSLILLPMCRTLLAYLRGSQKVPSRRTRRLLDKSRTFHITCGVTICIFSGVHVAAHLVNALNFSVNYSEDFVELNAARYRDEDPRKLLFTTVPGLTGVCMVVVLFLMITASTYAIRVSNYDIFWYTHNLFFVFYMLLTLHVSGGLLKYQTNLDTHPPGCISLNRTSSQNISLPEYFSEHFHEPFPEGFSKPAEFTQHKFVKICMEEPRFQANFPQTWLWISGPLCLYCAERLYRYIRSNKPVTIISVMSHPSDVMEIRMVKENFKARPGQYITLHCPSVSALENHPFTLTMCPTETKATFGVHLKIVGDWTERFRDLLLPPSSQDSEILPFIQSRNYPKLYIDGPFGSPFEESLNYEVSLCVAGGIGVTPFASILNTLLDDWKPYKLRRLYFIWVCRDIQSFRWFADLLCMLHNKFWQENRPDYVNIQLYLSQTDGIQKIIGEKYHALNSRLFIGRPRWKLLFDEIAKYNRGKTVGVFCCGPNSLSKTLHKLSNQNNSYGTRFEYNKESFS
NADPH oxidase 2 (Homo sapiens), sequence (P04839 whole entry, looked up): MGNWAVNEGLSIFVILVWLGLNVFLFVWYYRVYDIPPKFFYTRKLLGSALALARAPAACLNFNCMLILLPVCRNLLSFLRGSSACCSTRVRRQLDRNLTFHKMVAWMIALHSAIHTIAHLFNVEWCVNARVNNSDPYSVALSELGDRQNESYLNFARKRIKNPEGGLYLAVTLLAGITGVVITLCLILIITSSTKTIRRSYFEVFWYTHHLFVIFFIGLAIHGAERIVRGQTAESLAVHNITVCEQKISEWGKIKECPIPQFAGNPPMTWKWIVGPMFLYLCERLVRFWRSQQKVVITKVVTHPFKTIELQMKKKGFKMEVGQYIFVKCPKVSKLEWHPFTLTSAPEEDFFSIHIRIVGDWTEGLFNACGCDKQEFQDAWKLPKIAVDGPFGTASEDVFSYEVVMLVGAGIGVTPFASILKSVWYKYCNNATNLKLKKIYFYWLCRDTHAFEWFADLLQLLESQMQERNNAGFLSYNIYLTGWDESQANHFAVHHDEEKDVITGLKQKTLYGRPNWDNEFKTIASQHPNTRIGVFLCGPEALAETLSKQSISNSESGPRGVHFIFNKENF
NADPH oxidase 5 (Homo sapiens), sequence (Q96PH1 whole entry, looked up): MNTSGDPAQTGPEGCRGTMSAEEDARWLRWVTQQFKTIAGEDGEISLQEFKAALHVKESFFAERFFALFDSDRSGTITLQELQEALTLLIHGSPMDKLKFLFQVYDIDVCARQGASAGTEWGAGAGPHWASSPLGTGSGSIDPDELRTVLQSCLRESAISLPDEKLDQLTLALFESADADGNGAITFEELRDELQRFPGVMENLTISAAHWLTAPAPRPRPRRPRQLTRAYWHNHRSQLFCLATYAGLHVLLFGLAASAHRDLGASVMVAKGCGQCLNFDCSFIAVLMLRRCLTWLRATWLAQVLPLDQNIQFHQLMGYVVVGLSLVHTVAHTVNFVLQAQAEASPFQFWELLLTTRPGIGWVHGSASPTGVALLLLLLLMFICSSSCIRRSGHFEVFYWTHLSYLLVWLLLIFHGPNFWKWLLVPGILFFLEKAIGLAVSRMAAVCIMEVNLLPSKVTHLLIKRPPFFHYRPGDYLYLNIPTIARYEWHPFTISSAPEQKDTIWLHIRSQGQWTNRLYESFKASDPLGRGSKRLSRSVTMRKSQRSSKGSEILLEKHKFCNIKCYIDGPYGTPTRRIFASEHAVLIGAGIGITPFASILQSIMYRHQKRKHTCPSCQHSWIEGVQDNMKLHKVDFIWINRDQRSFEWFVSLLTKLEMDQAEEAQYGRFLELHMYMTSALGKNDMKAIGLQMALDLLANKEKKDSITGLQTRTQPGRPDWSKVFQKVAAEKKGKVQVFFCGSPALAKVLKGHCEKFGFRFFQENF

Compound | z-score [1] | composite z-score [2] | z-score [3] | z-score [4] | z-score [5] | z-score [6] | z-score [7] | z-score [8] | z-score [9] | z-score [10] | z-score [11] | z-score [12] | z-score [13] | z-score [14] | z-score [15] | z-score [16] | z-score [17] | z-score [18] | z-score [19] | z-score [20]
COCCOC(=O)N1C(=O)[C@@]2(c3ccccc31)[C@H](c1ccc(OCCO)cc1)N1[C@H](c3ccccc3)[C@H](c3ccccc3)OC(=O)[C@H]1[C@@H]2C(=O)N1CCCCCCC1 | -0.906 (inactive) | 2.77 | 22.8 (active) | 7.62 (inactive) | 0.586 (inactive) | 1.64 (inactive) | -0.0785 | 0.918 (inactive) | 0.901 (inactive) | 1.33 | 0.246 | 0.0203 | 0.0373 | -2.74 | -0.846 | -0.0288 | -3.41 (inactive) | -0.345 | -0.899 | 0.0556 (inactive)
COCCCNC(=O)[C@@]1(Sc2ccc(C)cc2)CC(=O)N(Cc2ccccc2Cl)[C@@H]1c1ccc(CO)cc1I | -0.192 (inactive) | 0.0004 | 3.44 (inactive) | 0.325 (inactive) | -0.575 (inactive) | 0.181 (inactive) | -0.487 | 1.52 (inactive) | -1.12 (inactive) | 2.08 | 0.217 | 0.0816 | -0.115 | -1.88 | -2.32 | -0.51 | -0.695 (inactive) | -0.175 | -1.76 | -0.268 (inactive)
C=C(CCCC)C(=O)CC[C@H](OC(=O)c1ccccc1-c1ccccc1C(=O)O)c1ccccc1OCCO | 0.509 (inactive) | -0.0984 | 8.58 (active) | 1.56 (inactive) | 1.82 (inactive) | 0.944 (inactive) | -0.27 | 3.25 (inactive) | 0.0107 (inactive) | -1.15 | 0.305 | 1.1 | -0.669 | -3.38 | -3.85 | -0.309 | 0.954 (inactive) | -0.873 | 0.311 | -0.22 (inactive)
Cc1ccc(S[C@]2(C(=O)NC(C)C)CC(=O)N(Cc3ccccc3Cl)[C@@H]2c2ccc(CO)cc2)cc1 | -1.03 (inactive) | 0.0509 | 3.11 (inactive) | 0.0285 (inactive) | 1.5 (inactive) | 0.253 (inactive) | -0.026 | -0.984 (inactive) | -1.19 (inactive) | -0.486 | 0.175 | 0.35 | -0.12 | -0.387 | -2.06 | -0.142 | -0.397 (inactive) | -0.0618 | 0.551 | 0.232 (inactive)
O=C1C2C=CC(C(O)c3cc(C(F)(F)F)cc(C(F)(F)F)c3)N(Nc3ccccc3F)C2C(=O)N1c1ccccc1 (stereo not given) | -2.27 (inactive) | 1.01 | 4.38 (inactive) | 1.93 (inactive) | -3.51 (inactive) | 2.35 (inactive) | -0.746 | -0.648 (inactive) | -4.37 (inactive) | -1.58 | -1.28 | -0.599 | -3.36 | -3.6 | -4.08 | -3.93 | 0.0394 (inactive) | -1.11 | -0.964 | -0.648 (inactive)
CCOC(=O)C1=C[C@@H](C(C)(C)C)N(S(=O)(=O)c2ccc(C)cc2)[C@H]1c1ccc(C)cc1 | -1.92 (inactive) | 0.121 | 0.302 (inactive) | 0.54 (inactive) | 0.0464 (inactive) | -0.0532 (inactive) | -0.53 | -0.875 (inactive) | -0.25 (inactive) | 0.251 | -0.681 | 0.226 | -1.73 | -1.01 | -1.1 | 6.67 | -0.251 (inactive) | -0.901 | 0.933 | 0.51 (inactive)
O=C1C[C@@](C(=O)NCC(F)(F)F)(c2ccc([N+](=O)[O-])cc2)[C@@H](c2ccc(CO)cc2)N1CC12CC3CC(CC(C3)C1)C2 | -0.0809 (inactive) | 0.282 | 5.86 (inactive) | 0.525 (inactive) | 2.97 (inactive) | -0.092 (inactive) | 2.16 | -0.178 (inactive) | -3.52 (inactive) | -5.17 | -1.8 | 1.4 | -1.57 | -2.72 | -4.39 | -1.09 | -1.29 (inactive) | -1.04 | -0.0442 | -2.08 (inactive)
CN(C)C(=O)[C@]1(CCS(=O)(=O)c2ccccc2)N=C(c2ccc(OCCCO)cc2)O[C@@H]1c1ccccc1 | 0.0024 (inactive) | -0.0072 | 30.8 (active) | 25.7 (active) | 2.91 (inactive) | 6.06 (inactive) | 0.0637 | -0.461 (inactive) | 1.52 (inactive) | -2.3 | -1.05 | 1.02 | -0.416 | -0.675 | -0.76 | 1.34 | -0.132 (inactive) | -0.783 | -1.24 | -0.482 (inactive)
C=C[C@H](C)[C@H](OC(=O)Nc1ccc(OC)cc1)c1ccc(OCCO)cc1 | 0.566 (inactive) | 0.126 | 12.4 (active) | 1.76 (inactive) | 0.193 (inactive) | 0.746 (inactive) | -0.196 | -0.288 (inactive) | 0.436 (inactive) | -2.19 | 0.366 | -0.402 | 0.692 | -0.412 | -1.83 | -0.569 | 0.627 (inactive) | -0.0376 | 0.873 | -0.262 (inactive)

Source: PubChem BioAssay
